Most compounds without a hit are left out; they make up all but 2.8% or so of the library.
HIF-2a inh – blocks HIF-2a reporter activity | AID 624352 | 360,000 tested, 0.72% active | inhibition, % at 18.8 µM | 786-0 RCC cells HIF-2a reporter, luciferase luminescence, overnight;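 active = inhibition of the luminescence signal of 40% or more relative to plate controls, in a single-dose primary screen at 18.75 µM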
TRPM1 prom inh – reduces MITF-dependent TRPM1 promoter luciferase signal; SK-MEL-5 TRPM1 promoter luciferase, 24 h; AID 488899; inhibition, % at 12.5 µM; 330,000 tested, 0.83% active;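 active = mean inhibition across replicates of 60% or more, whatever share of single replicates reaches that level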
KKLEB tox – counter-screen for CF NF-kB inhibitors: cytotoxicity; KKLEB CF airway cells viability, ATPlite luminescence, overnight; active compounds read low; cells stimulated with P. aeruginosa culture filtrate; activity change (cytotoxicity), % at 5 µM; 360,000 tested, 0.36% active;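 active = corrected activity change at or below -50% at 5 µM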
Shn3 3UTR inh – Schnurri-3 reporter inhibition in Clone20 osteoblasts; Clone20 osteoblast Shn3 3'UTR firefly luciferase, 24 h; inhibition, % at 12.5 µM; 360,000 tested, 0.52% active;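 active = mean inhibition of at least 75% with every replicate also reaching 75%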;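 note: 0% = median of neutral control wells and 100% = pilot-screen positive control compound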
Peg3 prom inh – Peg3 promoter activity inhibition; AID 588405; HeLa PEG-Prom luciferase reporter, luminescence, overnight; inhibition, % at 20 µM; 360,000 tested, 1.7% active;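 active = inhibition of at least 50% at 20 µM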
CF NFkB block – cystic fibrosis NF-kB activation inhibition. KKLEB NF-kB-GFP reporter, PAF-induced, GFP fluorescence overnight. inhibition, % at 5 µM. 360,000 tested, 0.86% active;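 active = at least 50% inhibition at 5 µM, scaled per plate between neutral and stimulator controls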;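 note: PAF is a Pseudomonas aeruginosa culture filtrate used as stimulus; plate controls were PAF-stimulated DMSO wells for no effect and unstimulated DMSO wells for full effect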
* marks the source's active call; other numbers are inactive results; x = not tested or not shown; ! = not confirmed by another sample.

SMILES	HIF-2a inh	TRPM1 prom inh	KKLEB tox	Shn3 3UTR inh	Peg3 prom inh	CF NFkB block
CCCc1cnc(NCCNCC(O)COc2ccc(Cl)c(Cl)c2)nc1 (configuration not stated)	4.6	39.7	-3.6	x	106.9*	4.0
COc1ccc(C=CC(=O)c2ccc3cc(OC)c(OC)cc3c2)cc1OC	3.2	x	-13.4	55.0	92.4*	35.6
NC(N)=Nc1ccc(C=C2C=Cc3ccccc32)cc1	-128.0	-2.5	0.7	-3.7	104.4*	0.4
Cc1ccc(C2CC(C(F)F)n3ncc(C(=O)Nc4cnn(Cc5ccccc5C)c4)c3N2)cc1 (configuration not stated)	-6.0	-0.2	-15.7	8.8	61.5*	18.6
CCn1c(CCl)nc2cc(S(=O)(=O)N3CCOCC3)ccc21	12.8	x	1.3	-1.7	71.4*	8.5
O=C(Nc1oc2ccccc2c(=O)c1-c1ccc(Br)cc1)c1ccco1	-37.4	1.7	-6.7	1.8	-40.0	-0.6
C/C(=N\NC(=O)c1cc(C2CC2)nc2ccccc12)c1ccc(C)s1	19.6	6.2	-0.9	2.2	20.1	-3.8
CN(C)c1ccc(C(=O)c2ccc(N(C)C)c3ccccc23)cc1	-179.5	40.1	-2.1	2.8	-218.3	54.9*
Cc1onc(-c2c(Cl)cccc2Cl)c1C(=O)N[C@@H]1C(=O)N2[C@@H]1SC(C)(C)[C@@H]2C(=O)O	13.9	17.2	2.8	91.0*!	-4.9	-25.5
Cc1cc(C(=O)NNS(=O)(=O)c2cc(C(=O)O)ccc2Cl)c(C)n1-c1ccccc1	64.2*	33.9	-14.1	84.5	39.2	8.9
Cc1ccc(-c2nc(N=Nc3ccc(O)cc3)n[nH]2)cc1	-159.7	-7.7	29.2	-8.1	67.8*	6.1
CC(=NNc1nc2ccccc2o1)c1cc2ccccc2cn1	-57.1	57.9	-6.9	79.9	89.3*	-10.4
COc1cc(CC(=O)N2CCc3ccccc32)cc(OC)c1OC	11.3	8.8	-9.1	17.4	4.4	-10.6
COCCCN1C(=O)c2ccc(C(=O)NCc3ccccn3)cc2C1=O	-5.4	-6.4	1.4	-20.0	-6.4	-5.9
O=C1CCCN1c1ccc(C(=O)N(Cc2nnc(-c3ccc(Cl)cc3)o2)C2CC2)cc1	-40.4	2.8	-1.5	-1.3	-6.3	3.9
Cc1ccc(S(=O)(=O)N2CCN(Cc3csc(C)n3)CC2)cc1	8.9	1.2	5.4	8.1	-3.1	-36.7
Clc1ccc2nc(N3CCNCC3)nc(-c3ccccc3)c2c1	15.5	-16.7	-29.4	2.2	101.2*	26.1
O=C(/C=C/c1cccc([N+](=O)[O-])c1)Nc1ccc(NC(=O)c2cccs2)cc1	13.4	4.2	2.2	3.9	23.2	-11.8
CCN(CC)CCNc1cc(C)nc2c1C(=O)C(=O)C=C2N1CCCCC1	-8.7	53.1	14.3	81.7	74.3*	-6.8
COc1ccc(C(CNC(=O)c2ccc(S(=O)(=O)N3CC(C)CC(C)C3)cc2)N(C)C)cc1 (configuration not stated)	-0.7	54.4	-16.8	8.7	70.8*	19.2
Cc1cc(C2(c3ccc(O)c(C)c3)OC(=O)c3ccccc32)ccc1O	36.4	-17.7	4.4	-14.4	7.0	13.4
Cc1ccc(Nc2nc3c(c(=O)[nH]2)CCCC3)cc1	-258.9	-34.3	4.5	-31.3	-176.2	-5.1
CCCCCC(=O)N1C[C@H](O)[C@@H](n2cc(C3CC3)nn2)C[C@@H]1c1ccc(Cl)cc1	9.2	x	-0.5	-27.7	-6.3	11.3
OC(CON=C1c2ccccc2-c2ccccc21)CN1CCNCC1 (configuration not stated)	8.4	2.4	4.7	-15.3	57.4*	-16.4
COC(=O)C1=CN(c2ccc(OC)cc2)C(N)=C(C#N)C1c1ccc(OC)cc1 (configuration not stated)	-18.8	x	x	x	x	x
SMILES	HIF-2a inh	TRPM1 prom inh	KKLEB tox	Shn3 3UTR inh	Peg3 prom inh	CF NFkB block
O=C(CS(=O)c1ccc(C(F)(F)F)cc1[N+](=O)[O-])Oc1ccccc1 (configuration not stated)	21.1	87.5*	-37.5	-29.1	79.5*	57.4*
CCOC(=O)CNC(=O)CSc1nnc(NC(=O)c2ccc3c(c2)OCO3)s1	-52.8	0.3	-7.1	-19.7	-39.9	-6.5
CC1CCC(C(C)C)C(OC(=O)CSc2nccc(=O)[nH]2)C1 (configuration not stated)	5.3	-7.4	5.0	-19.5	2.0	9.6
Cc1ccc(NS(=O)(=O)c2cccc(C(=O)NCC3CCCO3)c2)cc1 (configuration not stated)	1.8	8.2	0.8	9.3	13.6	-23.8
O=C1C(Cl)=C(NCCN2CCCCC2)C(=O)c2ccccc21	87.3*	99.2*	-27.2	95.3*	98.9*	75.1*
COc1ccc(-n2c(C)c([N+](=O)[O-])c3ccc(O)c(CN4CCCCC4)c32)cc1	20.1	17.8	-33.2	73.9	10.0	73.3*
O=C(c1cc(C2CC2)nc2ccccc12)N1N=C(C(F)F)CC1(O)C(F)F (configuration not stated)	18.4	12.8	3.7	7.0	21.1	4.1
CC(C)NC(=O)C1(C)CCN1C(=O)c1ccccc1F (configuration not stated)	3.0	x	1.5	10.6	3.9	-2.3
COc1ccc2nc(SCC(=O)Nc3ccc4sc(C)nc4c3)c(C#N)cc2c1	-59.1	2.9	-61.6*	-2.2	-37.7	16.7
CN1CCN(C2Cc3cc(Cl)ccc3Sc3cc(F)ccc32)CC1 (configuration not stated)	8.4	3.3	-6.6	23.2	91.0*	25.9
O=C(Nc1ccc(N2CCOCC2)cc1)Nc1ccc2nc(-c3ccco3)c(-c3ccco3)nc2c1	0.1	-12.5	-41.8	40.8	47.0	69.8*
COC(=O)c1ccc(CNC(=O)Cn2cnc3c(OCc4ccccc4)ncnc32)cc1	-6.0	2.6	2.4	0.2	83.8*	-25.4
C[C@]12C=CC(=O)C=C1CC[C@@H]1C2[C@@H](O)C[C@@]2(C)C1CC[C@]2(O)C(=O)COC(=O)CCC(=O)O (some centres not stated)	24.8	-6.5	2.4	29.3	-6.0	74.4*
CCOC(=O)c1c(CSc2nc(C)cc(C)c2C#N)n(C)c2cc(Br)c(OC(C)=O)cc12	12.8	40.1	-54.6*	77.5	28.3	39.8
CC(=O)Nc1cccc(-c2ccnc3c2CC(C)(C(=O)Nc2ccc(C(C)C)cc2)O3)c1 (configuration not stated)	23.9	x	-11.4	5.0	51.6*	1.4
COc1ccc(C=O)cc1Cn1c(C)cc(C)c(C#N)c1=O	15.8	10.5	-3.4	13.6	50.6*	8.6
COc1ccc2[nH]c(=O)c(CN(CC3CCCO3)C(=O)Nc3ccc(F)cc3)cc2c1 (configuration not stated)	15.9	14.2	-7.1	49.6	76.7*	-0.3
NC(=O)c1ccc(SCC(=O)OCC(=O)NC2CCCCCCC2)c([N+](=O)[O-])c1	8.3	1.6	7.6	-13.4	11.3	-13.0
